The whole screen tested about 5,500 compounds, of which about 2,000 (36%) were called active. Another 18% or so got no clear call; they are omitted. Cut-off read from the data, not from the text of the source: active = normalized growth mostly below about 0.91 (no sharp cut-off); inconclusive = no clear call, values can overlap the other calls; inactive = mostly above about 0.92. The list shows a part of the results.
Experiment: chemical genetic growth profiling, strain panel (AID 1159580);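 note: tested at 20 µM; growth read once vehicle control cultures reached saturation at 30 °C; 1 = growth at the plate median or of vehicle wells; lower values mean less growth of the strain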
Details: growth OD

Measured: normalized growth

C#C[C@]1(O)CCC2C3CCC4=C(CCC(=O)C4)C3CC[C@@]21C (some centres undefined)
active: S. cerevisiae deletion strains, locus YLR262C, strain YPT6 (second series), hits give low values 0.825
inactive: S. cerevisiae deletion strains, locus YJR075W, strain HOC1, hits give low values 1.02 | S. cerevisiae deletion strains, locus YKL009W, strain mrt4, hits give low values 0.974 | S. cerevisiae deletion strains, locus YKL068W, hits give low values 1.01 | S. cerevisiae deletion strains, locus YKL085W, strain MDH1 (second series), hits give low values 1.01 | S. cerevisiae deletion strains, locus YKL085W, strain MDH1, hits give low values 1.01 | S. cerevisiae deletion strains, locus YKL160W, strain elf1, hits give low values 0.998 | S. cerevisiae deletion strains, locus YKL190W, strain CNB1, hits give low values 1.04 | S. cerevisiae deletion strains, locus YKR001C, strain vps1, hits give low values 1.01 | S. cerevisiae deletion strains, locus YKR026C, strain gcn3, hits give low values 0.986 | S. cerevisiae deletion strains, locus YKR091W, strain srl3, hits give low values 0.982 | S. cerevisiae deletion strains, locus YLL001W, strain dnm1, hits give low values 1 | S. cerevisiae deletion strains, locus YLL026W, hits give low values 0.994 | S. cerevisiae deletion strains, locus YLL041C, strain sdh2, hits give low values 0.977 | S. cerevisiae deletion strains, locus YLR027C, strain aat2, hits give low values 0.983 | S. cerevisiae deletion strains, locus YLR039C, strain RIC1, hits give low values 0.911 | S. cerevisiae deletion strains, locus YLR058C, strain SHM2, hits give low values 1.01 | S. cerevisiae deletion strains, locus YLR102C, strain apc9, hits give low values 1.01 | S. cerevisiae deletion strains, locus YLR113W, strain HOG1, hits give low values 0.852 | S. cerevisiae deletion strains, locus YLR221C, strain rsa3, hits give low values 0.96 | S. cerevisiae deletion strains, locus YLR258W, strain gsy2, hits give low values 0.973 | S. cerevisiae deletion strains, locus YLR262C, strain YPT6, hits give low values 0.868 | S. cerevisiae deletion strains, locus YLR268W, strain sec22, hits give low values 0.959 | S. cerevisiae deletion strains, locus YLR320W, strain mms22, hits give low values 0.963 | S. cerevisiae deletion strains, locus YLR330W, strain CHS5, hits give low values 1.02 | S. cerevisiae deletion strains, locus YLR342W, strain FKS1 (second series), hits give low values 0.953 | S. cerevisiae deletion strains, locus YLR342W, strain FKS1, hits give low values 0.968 | S. cerevisiae deletion strains, locus YLR357W, strain rsc2, hits give low values 1.03 | S. cerevisiae deletion strains, locus YLR370C, strain arc18, hits give low values 0.97 | S. cerevisiae deletion strains, locus YLR371W, strain rom2, hits give low values 1 | S. cerevisiae deletion strains, locus YLR384C, strain iki3, hits give low values 0.974 | S. cerevisiae deletion strains, locus YLR418C, strain cdc73, hits give low values 0.961 | S. cerevisiae deletion strains, locus YML016C, strain PPZ1, hits give low values 1.01 | S. cerevisiae deletion strains, locus YML032C, strain rad52, hits give low values 0.975 | S. cerevisiae deletion strains, locus YML120C, strain ndi1, hits give low values 0.97 | S. cerevisiae deletion strains, locus YML124C, strain tub3, hits give low values 1.01 | S. cerevisiae deletion strains, locus YMR058W, strain fet3, hits give low values 0.963 | S. cerevisiae deletion strains, locus YMR078C, strain ctf18, hits give low values 1 | S. cerevisiae deletion strains, locus YMR125W, strain sto1, hits give low values 1.01 | S. cerevisiae deletion strains, locus YMR129W, hits give low values 0.972 | S. cerevisiae deletion strains, locus YMR205C, strain PFK2, hits give low values 0.978 | S. cerevisiae deletion strains, locus YMR223W, strain ubp8, hits give low values 1.01 | S. cerevisiae deletion strains, locus YMR231W, strain pep5, hits give low values 0.981 | S. cerevisiae deletion strains, locus YMR307W, strain GAS1, hits give low values 0.989 | S. cerevisiae deletion strains, locus YNL067W, strain RPL9B, hits give low values 1.02 | S. cerevisiae deletion strains, locus YNL071W, strain lat1, hits give low values 0.963 | S. cerevisiae deletion strains, locus YNL128W, strain TEP1, hits give low values 1.03 | S. cerevisiae deletion strains, locus YNL153C, strain GIM3, hits give low values 1.03 | S. cerevisiae deletion strains, locus YNL183C, strain NPR1, hits give low values 0.919 | S. cerevisiae deletion strains, locus YNL209W, strain ssb2, hits give low values 0.989 | S. cerevisiae deletion strains, locus YNL233W, strain BNI4, hits give low values 0.998 | S. cerevisiae deletion strains, locus YNL248C, strain rpa49, hits give low values 0.96 | S. cerevisiae deletion strains, locus YNL250W, strain rad50, hits give low values 0.992 | S. cerevisiae deletion strains, locus YNL271C, strain bni1, hits give low values 0.991 | S. cerevisiae deletion strains, locus YNL298W, strain CLA4, hits give low values 0.986 | S. cerevisiae deletion strains, locus YNL307C, strain MCK1, hits give low values 0.99 | S. cerevisiae deletion strains, locus YNL322C, strain KRE1 (second series), hits give low values 0.97 | S. cerevisiae deletion strains, locus YNR049C, strain mso1, hits give low values 0.982 | S. cerevisiae deletion strains, locus YNR052C, strain pop2, hits give low values 0.992 | S. cerevisiae deletion strains, locus YOL006C, strain TOP1, hits give low values 0.931 | S. cerevisiae deletion strains, locus YOL012C, strain htz1 1.9 | S. cerevisiae deletion strains, locus YOL147C, strain pex11, hits give low values 1.01 | S. cerevisiae deletion strains, locus YOR001W, strain rrp6, hits give low values 0.936 | S. cerevisiae deletion strains, locus YOR061W, strain CKA2, hits give low values 1 | S. cerevisiae deletion strains, locus YOR069W, strain VPS5, hits give low values 1.02 | S. cerevisiae deletion strains, locus YOR070C, strain gyp1, hits give low values 1 | S. cerevisiae deletion strains, locus YOR080W, strain dia2, hits give low values 0.999 | S. cerevisiae deletion strains, locus YOR083W, strain WHI5, hits give low values 0.985 | S. cerevisiae deletion strains, locus YOR106W, strain vam3, hits give low values 0.991 | S. cerevisiae deletion strains, locus YOR136W, strain idh2, hits give low values 1 | S. cerevisiae deletion strains, locus YOR144C, strain elg1, hits give low values 1 | S. cerevisiae deletion strains, locus YOR184W, strain ser1, hits give low values 0.898 | S. cerevisiae deletion strains, locus YOR231W, strain MKK1, hits give low values 0.919 | S. cerevisiae deletion strains, locus YOR265W, strain rbl2, hits give low values 0.987 | S. cerevisiae deletion strains, locus YOR270C, strain vph1, hits give low values 0.955 | S. cerevisiae deletion strains, locus YOR290C, strain snf2, hits give low values 0.932 | S. cerevisiae deletion strains, locus YOR316C, strain cot1, hits give low values 1 | S. cerevisiae deletion strains, locus YPL051W, strain arl3, hits give low values 0.983 | S. cerevisiae deletion strains, locus YPL078C, strain atp4, hits give low values 0.93 | S. cerevisiae deletion strains, locus YPL106C, strain sse1, hits give low values 1.03 | S. cerevisiae deletion strains, locus YPL240C, strain hsp82, hits give low values 0.981 | S. cerevisiae deletion strains, locus YPL241C, strain CIN2, hits give low values 1.02 | S. cerevisiae deletion strains, locus YPL256C, strain CLN2, hits give low values 0.838 | S. cerevisiae deletion strains, locus YPR119W, strain clb2, hits give low values 1 | S. cerevisiae deletion strains, locus YPR141C, strain kar3, hits give low values 1.01 | S. cerevisiae deletion strains, locus YPR163C, strain tif3, hits give low values 1.02 | S. cerevisiae deletion strains, locus YPR167C, strain met16, hits give low values 1 | S. cerevisiae deletion strains, strain wtn01, hits give low values 0.996 | S. cerevisiae strains, strain wild type, hits give low values 1.03

Source: PubChem BioAssay AID1159580 (chemical genetic matrix, 2015)
